Cruzain noTriton = inhibitors of Trypanosoma cruzi cruzain without detergent; P25779; purified cruzain, Z-FR-AMC fluorescence, no detergent; Potency, µM, for inactives: max response, negative = inhibition, actives largely listed as inhibitors; 2.3% of 200,000 active;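 also: plate controls were enzyme without inhibitor for no effect and buffer without enzyme for full effect; nearly all actives have a fitted effect of over 40% in size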
Target sequence (P25779 123-467 limits assumed): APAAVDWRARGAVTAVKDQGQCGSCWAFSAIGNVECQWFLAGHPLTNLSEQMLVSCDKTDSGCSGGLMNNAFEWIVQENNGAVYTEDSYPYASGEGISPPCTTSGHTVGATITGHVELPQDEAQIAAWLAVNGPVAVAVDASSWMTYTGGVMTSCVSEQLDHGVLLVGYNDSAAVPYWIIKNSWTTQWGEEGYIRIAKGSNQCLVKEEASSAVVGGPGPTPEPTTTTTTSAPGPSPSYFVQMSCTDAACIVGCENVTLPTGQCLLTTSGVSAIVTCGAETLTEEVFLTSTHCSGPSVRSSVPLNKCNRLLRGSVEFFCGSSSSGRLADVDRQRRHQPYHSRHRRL
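Detergent-free condition (0.00005% Triton X-100) in acetate buffer pH 5.5 with DTT. 1.5 nM enzyme and compound were pre-mixed 15 min, then 2 uM Z-FR-AMC substrate added; reaction progress from fluorescence change between first and third reads (60 s).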
Cruzain inh Det = cruzain (T. cruzi) inhibition with detergent | P25779 | purified cruzain, Z-FR-AMC fluorescence, 0.01% Triton | Potency, µM, for the others: max response, negative = inhibition, usual class: inhibitors | 0.43% of 200,000 active;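 also: plate controls were neutral wells for no effect and buffer without enzyme for full effect; nearly all actives have a fitted effect of over 40% in size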
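Cysteine protease activity tested under reducing, mildly acidic conditions (100 mM sodium acetate pH 5.5, 5 mM DTT) plus 0.01% Triton X-100. Cruzain 1.5 nM; substrate Z-FR-AMC 2 uM; 15 min compound preincubation at room temperature.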
Starred values were filed as active, the others as inactive; ! = repeats disagree. The list is not random: actives were taken first. Their share in the collection is about 2.6%. Calls follow the shape of the dose curve; as a rule, active = well fitted curve in the direction sought with a large enough effect; inconclusive = small, poorly fitted or top-dose-only effect, or another doubt; inactive = no such curve, though single readings can be large; an effect the other way counts as inactive or inconclusive. Potency is read from the fitted curve at half-maximal effect.

COC(=O)/C(=N\Nc1ccccc1)Sc1nnc(-c2ccc(OC)cc2)n1C was read as Cruzain noTriton -14.6% and Cruzain inh Det -8.8%.
COc1ccc(-c2cc(-c3nnc(COC(=O)C4CC4C)o3)c3ccccc3n2)cc1OC (stereo not given) was read as Cruzain noTriton 20.6% and Cruzain inh Det -4.4%.
`COC(=O)c1ccc2c(=O)n(-c3ccccc3)c(SCN3C(=O)c4ccccc4C3=O)nc2c1` gave Cruzain noTriton -2.4% and Cruzain inh Det 0.6%.
O=C(/C=C/c1ccccc1)NC(=S)NNC(=O)Cc1cccs1 was read as Cruzain noTriton inconclusive and Cruzain inh Det 6.2%.
For CN(C)c1ccc(/C=N/c2cc(-c3ccccc3)nn2-c2ccccc2)cc1 the results were Cruzain noTriton 20µM* and Cruzain inh Det -5.1%.
COc1cc2c(cc1NC(=O)Nc1ccccc1)oc1ccccc12 was read as Cruzain noTriton inconclusive and Cruzain inh Det 6.6%.
For CC1=C(SCCC#N)S/C(=C2\SC(C)=C(SCCC#N)S2)S1 the results were Cruzain noTriton 25.1µM* and Cruzain inh Det -13.2%.
For CC1Cc2ccccc2N1C(=O)CCNS(=O)(=O)c1ccc2c(c1)CCC(=O)N2 (stereo not given) the results were Cruzain noTriton -0.1% and Cruzain inh Det 4.4%.
For CCC(CC)C1=NN2C(=N)/C(=C\c3cc(C)n(-c4cccc(C)c4)c3C)C(=O)N=C2S1 the results were Cruzain noTriton 25.1µM* and Cruzain inh Det -8.2%.
Screening CC1(C)CCC(C)(C)c2cc(C(=O)Nc3ccc(C(=O)O)cc3)ccc21 returned Cruzain noTriton -10.4% and Cruzain inh Det 2.2%.
COc1ccc(-c2cc(-c3ccccc3)nc(SCC(=O)Nc3ncc(C)s3)c2C#N)cc1 was read as Cruzain noTriton 7.94µM* and Cruzain inh Det -5.2%.
CCN(CC)C(=O)CSc1nnc2sc3ccccc3n12 was read as Cruzain noTriton 12.8% and Cruzain inh Det -0.7%.
For CC1(C)C2([N+](=O)[O-])CN3CC1([N+](=O)[O-])CN(C2)C3c1ccccc1 (stereo not given) the results were Cruzain noTriton 20µM* and Cruzain inh Det 3.9%.
Screening CCCCCCCCCCCOC(=O)c1ccccc1C(=O)OCCCCCCCCCCC returned Cruzain noTriton -4.9% and Cruzain inh Det -1.3%.
`CC(=O)c1ccc(N2CCN(C(=O)C3CCN(S(=O)(=O)c4c(C)noc4/C=C/c4ccccc4F)CC3)CC2)cc1` gave Cruzain noTriton -11.9% and Cruzain inh Det -3.8%.
For O=S(=O)(c1ccc2[nH]c3c(c2c1)CCCCC3)N1CCN(c2ccccc2)CC1 the results were Cruzain noTriton 25.1µM* and Cruzain inh Det -3.5%.
`CCC(C)NC(=O)c1ccccc1NC(=O)/C(=C/c1ccc(OC)cc1)c1ccccc1` (stereo not given) gave Cruzain noTriton 4.1% and Cruzain inh Det -5.9%.
Screening COC(=O)c1c(NC(=O)/C=C/C(=O)O)sc(Cc2ccccc2)c1C returned Cruzain noTriton 13.1% and Cruzain inh Det -9.6%.
C/C(=N\NC(=S)NCCc1ccccc1)c1ccc(C#N)cc1 was read as Cruzain noTriton 10µM* and Cruzain inh Det -6.3%.
CCC(=O)CC(c1ccccc1)c1c(O)c2ccccc2sc1=O (stereo not given) was read as Cruzain noTriton -9.9% and Cruzain inh Det -13.9%.
O=C(Nc1nc(-c2ccccc2)c(C(=O)c2ccccc2)s1)c1ccc(S(=O)(=O)N2CCCCC2)cc1 was read as Cruzain noTriton 7.94µM* and Cruzain inh Det -5.5%.
`Cc1ccccc1NC(=O)c1sc2nc3c(c(-c4ccco4)c2c1N)CCC3` gave Cruzain noTriton -27.4% and Cruzain inh Det -3.8%.
Screening CCOc1ccccc1CNC(=O)C1CCC(=O)N1C(C)C (stereo not given) returned Cruzain noTriton inconclusive and Cruzain inh Det 4.7%.
`COc1ccc(-c2cc(=O)oc3cc(OC(=O)C4CCCCC4)c(Cl)cc23)cc1` gave Cruzain noTriton 6.31µM* and Cruzain inh Det -5.3%.
For O=c1cc(NCc2ccccc2)nc2n1CCCS2 the results were Cruzain noTriton 25.1µM* and Cruzain inh Det -2.7%.
O=C(Cn1c(C(=O)N2CCN(C3CCCCC3)CC2)cc2sccc21)c1ccccc1 was read as Cruzain noTriton -0.3% and Cruzain inh Det 2.6%.
Screening CCOC(=O)c1ccc(NC(=O)CC2Sc3ncnn3C2=O)cc1 (stereo not given) returned Cruzain noTriton -27.1% and Cruzain inh Det -1.4%.
COc1ccc(C(=O)NCCc2nc3ccccc3[nH]2)cc1 was read as Cruzain noTriton -15.4% and Cruzain inh Det 12.6µM*.
Screening O=C(Cn1c(=O)n(CC2CCCO2)c(=O)c2ccccc21)Nc1ccc(F)cc1F (stereo not given) returned Cruzain noTriton 11.4% and Cruzain inh Det -0.9%.
`COCCCNC(=O)CCC(=O)N1Cc2cccc(OC)c2Oc2ncccc21` gave Cruzain noTriton -1.3% and Cruzain inh Det -0.9%.
`CCCCCCOc1ccc(/C=c2\s/c(=C(/C#N)C(=O)NCc3ccco3)n(-c3ccccc3)c2=O)cc1` gave Cruzain noTriton 3.16µM* and Cruzain inh Det -0.9%.
For O=C(N/N=C/c1ccc([N+](=O)[O-])cc1)c1ccc2nc[nH]c2c1 the results were Cruzain noTriton 5.2% and Cruzain inh Det -5.4%.
Cc1c(NS(=O)(=O)c2ccc3c(c2)OCCO3)cccc1-c1nc2cccnc2s1 was read as Cruzain noTriton 15.8µM* and Cruzain inh Det -1.2%.
Clc1ccc(CSc2nc(NCCc3ccccc3)c3ccccc3n2)cc1 was read as Cruzain noTriton 0.8% and Cruzain inh Det 3.9%.
For O=C(CSc1ncc(C(F)(F)F)cc1Cl)N1CCN(S(=O)(=O)c2ccc(Cl)cc2)CC1 the results were Cruzain noTriton 6.9% and Cruzain inh Det -6.4%.
Screening CCCCCn1c(CNC(=O)c2cccs2)nc2ccccc21 returned Cruzain noTriton 16.5% and Cruzain inh Det -5.2%.
Screening COc1ccc(/C=N/S(=O)(=O)CCc2ccccc2)c(OC)c1 returned Cruzain noTriton 4.3% and Cruzain inh Det -8.5%.
For CCOC(=O)c1ncn2c1CN(C)C(=O)c1cc(N=[N+]=[N-])ccc1-2 the results were Cruzain noTriton -0.4% and Cruzain inh Det -1.2%.
CCOc1ccc(NC(=O)CSc2nc(C)cc(C)n2)cc1 was read as Cruzain noTriton 1.2% and Cruzain inh Det 1.5%.
For Cc1cc(C(=O)COC(=O)CNC(=O)c2ccc(Cl)c(Cl)c2)c(C)n1Cc1ccco1 the results were Cruzain noTriton -12.5% and Cruzain inh Det 10µM*.
For CCOc1ccccc1OCCCC(=O)OCC(=O)Nc1cccc(Cl)c1 the results were Cruzain noTriton 1.0% and Cruzain inh Det -6.4%.
`CCSc1nnc([C@@H](N)Cc2c[nH]c3ccccc23)o1` gave Cruzain noTriton 6.7% and Cruzain inh Det 2.3%.
`N#CCSc1nc2ccc(N3CCCCC3)cc2c(=O)n1Cc1ccccc1` gave Cruzain noTriton 25.1µM* and Cruzain inh Det -0.9%.
Screening O=C(Nc1ccc(NC(=O)c2ccc(S(=O)(=O)c3ccccc3)cc2)cc1)c1ccccc1 returned Cruzain noTriton 3.98µM* and Cruzain inh Det 14.9%.
`CN1C(=O)C(=Cc2ccccc2Oc2ccc(Cl)c(F)c2)C(=O)N(C)C1=O` gave Cruzain noTriton 6.8% and Cruzain inh Det -0.6%.
`CC(C)N(C(=O)CSc1nc2ccccc2n1Cc1ccccc1F)C(C)C` gave Cruzain noTriton 5.4% and Cruzain inh Det -6.9%.

Assay outcomes as filed in PubChem.
